Compound activity as filed in PubChem.
Only some compounds are listed: those with a hit (about 17% of all), similar ones and a draw of the others.
TGFb inhibitor – TGF-b pathway inhibition. HepG2 CAGA-GFP TGF-b/SMAD3 reporter, GFP fluorescence, 18 h; TGF-beta stimulated, 500 pg/mL final. Potency, µM (highest dose often 46.1 µM), usual class: inhibitors. 410,000 tested, 1.2% active; further: nearly all actives have a fitted effect of over 65% in size
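HEPG2 CAGA-GFP reporter cells (1000/well, DMEM with 1% FBS) received compounds, then recombinant TGF-beta at 500 pg/mL final for 18 hours at 37 degrees C. Per-cell GFP summed per well was normalised to unstimulated and stimulated DMSO controls before curve fitting.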
HT1080 IDH1KD tx – kills HT-1080 cells with IDH1 knockdown; Potency, µM (series often up to 46.1 µM), most hits filed as cytotoxic; 360,000 tested, 2% active; HT-1080 IDH1 knockdown viability, ATP luminescence, 48 h
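Cytotoxicity counter-line: IDH1KD HT-1080, 48 h, CellTiter-Glo. Curves classed by r2, magnitude and activity.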
DT40 TDP1 CPT – DT40-hTDP1 cell growth loss with CPT. chicken DT40 Tdp1-/-;hTDP1 cells + 20 nM CPT, ATP luminescence, 48 h. Potency, µM (top dose mostly 46.2 µM), usual class: inhibitors. 420,000 tested, 12% active; further: nearly all actives have a fitted effect of over 55% in size
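Cell growth measured by CellTiter-Glo luminescence after a minimum 48 h, 37 C compound exposure with 20 nM CPT in Tdp1-knockout DT40 cells stably expressing hTDP1, seeded 400/well; qHTS titration format.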
HepG2 viability – counter-screen for TGF-b inhibitors: cytotoxicity in HepG2 cells; HepG2 CAGA-GFP viability, ATP luminescence, 18 h; 410,000 tested, 0.76% active; Potency, µM (highest dose often 46.1 µM), actives largely listed as cytotoxic
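CellTiter-Glo luminescence gave cytotoxicity after 18 hours at 37 degrees C. The cells were HepG2 CAGA-GFP in 1% FBS DMEM, stimulated with 500 pg/mL TGF-beta after compound addition. %Activity was normalised to no-cell wells (complete cell-killing) and DMSO (no toxicity), and curves were fitted and classified.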
HT1080NT lethal – kills 2HG-producing HT-1080-NT fibrosarcoma cells; HT-1080-NT fibrosarcoma viability, CellTiter-Glo ATP luminescence, 48 h; Potency, µM (series often up to 46.1 µM), actives largely listed as cytotoxic; AID 686970; 360,000 tested, 1.6% active;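 further: NT is the 2HG producing partner of a matched IDH1 knockdown line; nearly all actives have a fitted effect of over 55% in size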
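HT-1080-NT; 750 cells/well; 5% FBS RPMI; 48 h compound, 37 degrees C; CellTiter-Glo luminescence; curve fitting and curve-class assignment.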
DT40 TDP1 no CPT – qHTS for Inhibitors of human tyrosyl-DNA phosphodiesterase 1 (TDP1): qHTS in cells in absence of CPT | AID 686978, 2013 | DT40 Tdp1-/- hTDP1 cells, no CPT, ATP luminescence, 48 h | Potency, µM (highest dose often 46.2 µM), most hits filed as inhibitors | 420,000 tested, 15% active; further: nearly all actives have a fitted effect of over 55% in size
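Compound effects on proliferation are scored in DT40 Tdp1-/-;hTDP1 cells in the absence of CPT. ATP levels (CellTiter-Glo luminescence) are recorded after a ≥48 hr, 37 °C incubation.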
Large screens that a line does not name were inactive. The call rests on the fitted dose curve; in most records, active means well fitted curve in the direction sought with a large enough effect; inconclusive means small, poorly fitted or top-dose-only effect, or another doubt; inactive means no such curve, though single readings can be large; an effect the other way counts as inactive or inconclusive.

O=C(Cc1cccc(NC(=O)C2CCCN(C(=O)C3CCCCC3)C2)c1)Nc1cccc(C(=O)N2CCCCC2)c1 (stereo unspecified)	none
Cc1cc2c(NCc3ccccc3)ncnc2s1	HT1080 IDH1KD tx inconclusive, DT40 TDP1 CPT inconclusive, DT40 TDP1 no CPT 6.51µM
O=C(NCc1ccc(F)cc1)C1CCCN(S(=O)(=O)c2cccc3nonc23)C1 (stereo unspecified)	none
CCOc1cc(/C=C2\N=C(SC)SC2=O)cc([N+](=O)[O-])c1OC(C)=O	DT40 TDP1 CPT 18µM, DT40 TDP1 no CPT inconclusive
CN(C)C1CN(Cc2cn(Cc3ccc(F)cc3)nn2)S(=O)(=O)C1 (stereo unspecified)	none (no result: TGFb inhibitor, HepG2 viability)
Cc1ccc(CNC(=O)CS(=O)(=O)Cc2nc(-c3ccccc3C)oc2C)cc1	TGFb inhibitor inconclusive, DT40 TDP1 CPT inconclusive, DT40 TDP1 no CPT 16.4µM (no result: HT1080 IDH1KD tx, HT1080NT lethal)
CN1CCN(C(=O)CCN2C(=O)/C(=C\c3ccc(Cl)cc3Cl)SC2=S)CC1	TGFb inhibitor inconclusive, HT1080 IDH1KD tx inconclusive, DT40 TDP1 CPT 15µM, HT1080NT lethal inconclusive, DT40 TDP1 no CPT 12µM
CN(C)c1ccc(N=C/C=C2\N(C)c3ccccc3C2(C)C)cc1	TGFb inhibitor inconclusive, HT1080 IDH1KD tx inconclusive, DT40 TDP1 CPT 5.2µM, HT1080NT lethal inconclusive, DT40 TDP1 no CPT 4.1µM
COc1ccc(CN2C(=O)N(c3ccc(F)cc3)C(=O)C2CC(=O)Nc2cc(OC)cc(OC)c2)cc1 (stereo unspecified)	DT40 TDP1 CPT inconclusive, DT40 TDP1 no CPT inconclusive (no result: HT1080 IDH1KD tx, HT1080NT lethal)
O=S(=O)(NCCSc1ccccc1)c1ccc(F)cc1	TGFb inhibitor inconclusive, HT1080 IDH1KD tx inconclusive, DT40 TDP1 CPT inconclusive, DT40 TDP1 no CPT 18µM
CCC(Sc1nc2cc(OC)c(OC)cc2c(=O)n1Cc1ccc(Cl)cc1)C(=O)NCCOC (stereo unspecified)	none (no result: HT1080 IDH1KD tx, HT1080NT lethal)
Cc1nc(N2CCN(c3ccccn3)CC2)c2c(C)c(C(=O)Nc3ccccc3F)sc2n1	DT40 TDP1 CPT inconclusive, DT40 TDP1 no CPT 16µM
Cc1cc(C(=O)NCC2CCC3(CCN(Cc4cc(F)ccc4F)CC3)O2)n(C)n1 (stereo unspecified)	DT40 TDP1 no CPT inconclusive (no result: TGFb inhibitor, HT1080 IDH1KD tx, HepG2 viability, HT1080NT lethal)
OC(CNc1ncnc2sccc12)c1ccccc1 (stereo unspecified)	TGFb inhibitor inconclusive, HT1080 IDH1KD tx inconclusive, DT40 TDP1 CPT 4.11µM, HT1080NT lethal inconclusive, DT40 TDP1 no CPT 5.17µM
CCCNC(=O)C1(CC2CC(c3ccccc3)=NO2)CCN(C(=O)OC(C)(C)C)CC1 (stereo unspecified)	DT40 TDP1 CPT inconclusive, DT40 TDP1 no CPT inconclusive
CC(Oc1ccccc1)C(=O)N1CCN(c2ccc(N3CCCCC3)nn2)CC1 (stereo unspecified)	none
COc1ccccc1N/C(N)=N/c1nc(CSc2ccc(C)cc2)cc(=O)[nH]1	DT40 TDP1 CPT 18µM, DT40 TDP1 no CPT 7.3µM
CC1CCN(S(=O)(=O)c2ccc3nc(N4CCN(c5ccccc5F)CC4)ccc3c2)CC1	DT40 TDP1 no CPT inconclusive (no result: HT1080 IDH1KD tx, HT1080NT lethal)
COc1ccc(C(O)P(=O)(OCC(C)C)c2ccc(N(C)C)cc2)c(OC)c1 (stereo unspecified)	none
Cc1ccc(S(=O)(=O)N2CCN(C(=O)C3CCN(c4ncnc5sc(C)c(C)c45)CC3)CC2)c(C)c1	DT40 TDP1 CPT 8.2µM, DT40 TDP1 no CPT 3.66µM
O=C(O)c1ccc(S(=O)(=O)/N=C2\C=C(Nc3ccccc3F)C(=O)c3ccccc32)cc1	TGFb inhibitor 3.2µM, HT1080 IDH1KD tx 8.2µM, HepG2 viability 4.5µM, HT1080NT lethal inconclusive
CCOC(=O)[C@]12CCC=C1N(Cc1ccc(Cl)cc1Cl)C(=O)[C@H](CC(=O)N1CCC(c3ccccc3)CC1)C2	DT40 TDP1 CPT inconclusive, DT40 TDP1 no CPT 18µM (no result: TGFb inhibitor, HepG2 viability)
OC[C@H]1O[C@@H](c2nc(-c3ccc(CN4CCOCC4)cc3)no2)[C@H](O)[C@@H](O)[C@H]1O	none
COc1ccccc1-[n+]1c(C)cc(/C=C2\Sc3ccccc3N2C)cc1C	HT1080 IDH1KD tx 0.58µM, DT40 TDP1 CPT 0.065µM, HT1080NT lethal 2.6µM, DT40 TDP1 no CPT 0.021µM
CC1C(=O)N(Cc2ccc(F)cc2)c2ccccc2N1C(=O)c1c(F)cccc1F (stereo unspecified)	DT40 TDP1 CPT 16µM, DT40 TDP1 no CPT inconclusive
CCOc1ccc(C2c3c(-c4cc(C)ccc4O)n[nH]c3C(=O)N2Cc2cccnc2)cc1OCC (stereo unspecified)	none (no result: HT1080 IDH1KD tx, HT1080NT lethal)
CC(Oc1ccc(Cl)cc1)C(=O)Nc1sccc1C(N)=O (stereo unspecified)	TGFb inhibitor inconclusive, DT40 TDP1 CPT inconclusive, DT40 TDP1 no CPT 16µM
CCc1ccc(NC(=O)C(=O)NCC(c2cccnc2)N2CCN(C)CC2)cc1 (stereo unspecified)	DT40 TDP1 no CPT inconclusive (no result: HT1080 IDH1KD tx, HT1080NT lethal)
C[C@H]1CN([C@@H](C)CO)C(=O)c2cc(Br)cnc2O[C@H]1CN(C)Cc1ccc(Oc2ccccc2)cc1	HT1080 IDH1KD tx inconclusive, DT40 TDP1 CPT 18µM, HT1080NT lethal inconclusive, DT40 TDP1 no CPT 16µM
Cc1ccccc1-c1nc(CS(=O)(=O)CC(=O)Nc2c(C)cccc2C)c(C)o1	TGFb inhibitor 11.2µM, DT40 TDP1 CPT inconclusive, DT40 TDP1 no CPT 18.4µM (no result: HT1080 IDH1KD tx, HT1080NT lethal)
CCc1ccc(CNCc2ccc(OCC(O)CN(C)Cc3ccccc3)cc2)nc1 (stereo unspecified)	TGFb inhibitor inconclusive, HT1080 IDH1KD tx inconclusive, DT40 TDP1 CPT 16.4µM, HT1080NT lethal inconclusive, DT40 TDP1 no CPT 23.1µM
OCC1CSC(=S)N1Cc1ccccc1 (stereo unspecified)	DT40 TDP1 CPT inconclusive, HT1080NT lethal inconclusive, DT40 TDP1 no CPT inconclusive
CN(C(=O)c1cccc(NC(=O)Cc2ccc(NC(=O)C3CCCN(C(=O)C4CCCCC4)C3)cc2)c1)C1CCCCC1 (stereo unspecified)	TGFb inhibitor inconclusive, DT40 TDP1 CPT inconclusive, DT40 TDP1 no CPT inconclusive
Cc1nc2ccc(NC(=O)c3ccc(C)c(S(=O)(=O)N4CCOCC4)c3)cc2s1	DT40 TDP1 CPT 18.4µM, DT40 TDP1 no CPT inconclusive
Cc1c(NC(=O)Nc2ccc(Br)cc2F)sc2nc3n(c(=O)c12)CCC(C)CC3 (stereo unspecified)	DT40 TDP1 CPT 3.7µM, DT40 TDP1 no CPT inconclusive (no result: HT1080 IDH1KD tx, HT1080NT lethal)
COc1ccc(C(=O)N2CCC3(CC2)CN(c2ccncc2)C3)cc1	DT40 TDP1 no CPT inconclusive (no result: TGFb inhibitor, HT1080 IDH1KD tx, HepG2 viability, HT1080NT lethal)
COc1cccc(OC)c1C(=O)Nc1ccc(S(=O)(=O)Nc2nccc(C)n2)cc1	none (no result: HT1080 IDH1KD tx, HT1080NT lethal)
COc1cccc(CN(C)CC(=O)Nc2ccccc2C(C)C)c1	DT40 TDP1 CPT inconclusive, DT40 TDP1 no CPT 16µM
CCN(CC)c1ccc(-c2sc(Nc3ccccc3)n[n+]2-c2ccc(F)cc2)cc1	TGFb inhibitor inconclusive, HT1080 IDH1KD tx inconclusive, DT40 TDP1 CPT inconclusive, DT40 TDP1 no CPT 26µM
CCOC(=O)N1CCN(C(=O)c2ccc(CSc3ccc(Cl)cc3)cc2)CC1	TGFb inhibitor inconclusive, HT1080 IDH1KD tx inconclusive, DT40 TDP1 CPT inconclusive, DT40 TDP1 no CPT 7.3µM
